Test results taken from PubChem BioAssay (NCI).
This is part of a sample that, as a whole, favours compounds with a hit. Of some 83,000 tested, about 20% had one in any assay.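 Results are percent growth after 48 hours of single-concentration exposure. 100 means growth as in untreated cells, lower positive values show inhibition; negative values down to -100 show cell death.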 Unmarked numbers belong to inactive results. The source made the active and inactive calls. The calls were made as follows: active = growth percent below 10; inactive = the rest.

What was measured:
Experiment in all cases: NCI-60 one-dose screen, 48 h (100 = growth as untreated, 0 = no growth, -100 = all killed)
Details in all cases: 10 µM unless noted
NCI-H23 lung = test system: NCI-H23 lung
NCI-H226 lung = test system: NCI-H226 lung
NCI-H322M lung = test system: NCI-H322M lung
HOP-62 NSCLC = test system: HOP-62 NSCLC
NCI-H460 lung = test system: NCI-H460 lung
NCI-H522 lung = test system: NCI-H522 lung
A549/ATCC NSCLC = test system: A549/ATCC NSCLC
786-0 renal = test system: 786-0 renal
COLO 205 colon = test system: COLO 205 colon
DU-145 prostate = test system: DU-145 prostate
K-562 leukemia = test system: K-562 leukemia
MALME-3M melanoma = test system: MALME-3M melanoma
MDA-MB-231 breast = test system: MDA-MB-231 breast
RXF 393 renal = test system: RXF 393 renal
SF-268 CNS = test system: SF-268 CNS
SF-295 CNS = test system: SF-295 CNS
SF-539 CNS = test system: SF-539 CNS
UACC-257 melanoma = test system: UACC-257 melanoma
M14 melanoma = test system: M14 melanoma

Row | SMILES | growth (NCI-H23 lung) | growth (NCI-H226 lung) | growth (NCI-H322M lung) | growth (HOP-62 NSCLC) | growth (NCI-H460 lung) | growth (NCI-H522 lung) | growth (A549/ATCC NSCLC) | growth (786-0 renal) | growth (COLO 205 colon) | growth (DU-145 prostate) | growth (K-562 leukemia) | growth (MALME-3M melanoma) | growth (MDA-MB-231 breast) | growth (RXF 393 renal) | growth (SF-268 CNS) | growth (SF-295 CNS) | growth (SF-539 CNS) | growth (UACC-257 melanoma) | growth (M14 melanoma)
1 | COc1ccc2[nH]cc(C3(c4c[nH]c5ccc(OC)cc45)C(=O)Nc4ccc(Cl)cc43)c2c1 | 80.3% | 108% | 85.5% | 85.2% | 6.57% (active) | 65.7% | 63.6% | 74.1% | 69.2% | 66.9% | 6.2% (active) | 78.9% | 82.4% | 94.5% | 40.8% | 59.6% | 74.8% | 86.5% | 73.8%
2 | CSC1=N/C(=C\c2cccc(OCc3ccc(Cl)cc3)c2)C(=O)N1 | 82.8% | 75% | 87.2% | 99.4% | 81.3% | 48% | 83.4% | 83.8% | 82.8% | 77.7% | 81.7% | 99% | 99.8% | 104% | 85.3% | 87.6% | 99% | 100% | 88%
3 | CCCCn1cnc2c(SCc3ccc([N+](=O)[O-])cc3)nc(N)nc21 | 96.5% | 85.6% | 112% | 95.2% | 108% | 73.9% | 90.6% | 79.5% | 105% | 123% | 59.8% | 130% | 82.3% | 106% | 84.4% | 122% | 94.7% | 97.5% | 106%
4 | Cc1ccc(C(CN(C)C)C(=O)c2ccccc2)cc1 (centres undefined) | 71.5% | 80.9% | 101% | 101% | 71.7% | -66.4% (active) | 81.7% | -20.7% (active) | 43.5% | 34.7% | -26.8% (active) | 79.8% | 25.4% | 43.6% | 25.9% | 85.6% | 57.6% | 49.1% | 31.6%
5 | COc1cc(C2CC(c3ccc(C)cc3)=NN2C=O)ccc1Oc1nc2c(c(=O)n(C)c(=O)n2C)n1C (centres undefined) | 85.3% | 84% | 60.8% | 115% | 98.6% | 98.3% | 52% | 110% | 110% | 64.5% | 88.3% | 87.8% | 84.8% | 98.6% | 58.1% | 69.8% | 116% | -31.3% (active) | 77.5%
6 | c1coc(CNc2c3ccccc3nc3ccccc23)c1 | 63.6% | 62.9% | 65% | 69.6% | 56.5% | 47.3% | 61.9% | 65.7% | 35.2% | 76% | 44.7% | 90.4% | 60.5% | 61.5% | 85.7% | 53.9% | 65.9% | 81.7% | 79.7%
7 | CNC1=C([N+](=O)[O-])C(c2ccccc2O)C(C#N)=C(c2cccs2)O1 (centres undefined) | 99.1% | 97.5% | 98.6% | 88% | 105% | 7.12% (active) | 99.7% | 93.2% | 101% | 103% | 63.8% | 52.8% | 93.8% | 89.7% | 96.3% | 102% | 95.6% | 78.3% | 93.4%
8 | O=S(=O)(Nc1ccc2ccccc2c1)N1CCCCC1 | 56.6% | 75.9% | 92.8% | 62.9% | 65.5% | 2.32% (active) | 68.9% | 70.3% | 69.9% | 78.4% | 41.4% | 63.3% | 71.8% | 68.3% | 61.3% | 64% | 70.2% | 61.1% | 38.6%
9 | OC(CCCCCCCCC(O)CN1CCc2ccccc2C1)CN1CCc2ccccc2C1 (centres undefined) | 101% | 99.9% | 87.5% | 103% | 108% | 105% | 101% | 94.7% | 101% | 108% | 97.3% | 97.5% | 98% | 110% | 102% | 83.2% | 101% | 98.5% | 109%
10 | O=C(NCCN1CCCCC1)n1cc(-c2ccncc2)c(-c2ccc(Cl)c(O)c2)n1 | 83.4% | 102% | 119% | 79% | 91.5% | 84.9% | 98.4% | 85.9% | 87% | 105% | 89.5% | -1.57% (active) | 74.5% | 68% | 89.8% | 120% | 91.3% | 58.9% | 27.5%
11 | COc1ccc2nc(C)cc(Sc3nc4ccccc4s3)c2c1 | 29.4% | 39.5% | 60% | 57.5% | 34.6% | -20.9% (active) | 35.7% | 73.8% | 33.7% | 37.3% | 4.93% (active) | 25.7% | 27.9% | -16.5% (active) | 42.7% | 82.5% | 55.4% | 49% | 65.5%
12 | CCOC(=O)C1OC2(CCCC2)OC1C(=O)OCC (centres undefined) | 103% | 97.1% | 94.3% | 103% | 116% | 90.5% | 102% | 100% | 111% | 125% | 112% | 107% | 95.7% | 104% | 114% | 126% | 114% | 97.7% | 105%
13 | CC(C)C/C=C/C=C/C(=O)N[C@@H](CC(N)=O)C(=O)N[C@@H]1C(=O)N[C@H](c2ccc(O)cc2)C(=O)N[C@H](CCCN)C(=O)N[C@H]([C@@H](C)O)C(=O)N[C@H](c2ccc(O)cc2)C(=O)N[C@H](c2ccc(O)cc2)C(=O)N[C@H]([C@H](C)O)C(=O)N[C@H](Cc2ccccc2)C(=O)N[C@H](CCCN)C(=O)N[C@H](c2ccc(O[C@H]3O[C@@H](CO)[C@@H](O)[C@@H](O)[C@H]3O[C@@H]3O[C@H](CO)[C@H](O)[C@H](O)[C@@H]3O)cc2)C(=O)N[C@H]([C@H](C)O)C(=O)N[C@H](c2ccc(O)cc2)C(=O)NCC(=O)N[C@H](CC(C)C)C(=O)N[C@H](C)C(=O)N[C@H](c2ccc(O)c(Cl)c2)C(=O)O[C@@H]1C(N)=O | 39.5% | 68.6% | 57.5% | 53.4% | 15.6% | 78.1% | 91.8% | -48.7% (active) | 101% | 90.6% | 30.8% | 23.4% | -4.62% (active) | 44.9% | 59.9% | 20.1% | 4.24% (active) | 6.54% (active) | 44.4%
14 | CC(=O)Oc1ccccc1C(=O)Nc1ncc([N+](=O)[O-])s1 | 6.3% (active) | 63.5% | 10.8% | 67.1% | 13.4% | -15.9% (active) | 51.2% | -11.4% (active) | 93.2% | 32.1% | -8.68% (active) | -10.6% (active) | 26.9% | 54.5% | 18.7% | 9.28% (active) | 39.5% | 39.2% | 14.6%
15 | Oc1ccc(-c2nnc3c4[nH]ccc4ncn23)cc1 | 91.5% | 100% | 98.2% | 100% | 90.1% | 81.5% | 93.7% | 95.6% | 105% | 97.2% | 98.4% | 94.5% | 92% | 113% | 103% | 101% | 101% | 117% | 104%
16 | O=C1C=CN2C(=O)CC=CC2[C@@H]1O (some centres undefined) | 103% | 113% | 116% | 112% | 121% | 113% | 108% | 110% | 123% | 118% | 109% | 133% | 122% | 118% | 111% | 116% | 104% | 108% | 104%
